The source of these data is PubChem BioAssay (EPA / NIEHS).

Structures are written as SMILES. Where “and” joins values, the source holds several entries; their conditions need not be identical. Identical values can stand only once. More than one record can exist for a structure, and the calls need not agree. Calls of active or inactive are those of the source. The calls were made as follows: active = hit-call score of the fitted dose curve at least 0.9, where 1 is the maximum; inactive = score below 0.9.

Assay [1] can be described thus: ATG_GLI_CIS: Attagene CIS-FACTORIAL HepG2 Assay for human Zinc Finger Protein GLI1 (AID 2282945). The following applies: HepG2, Attagene cis-factorial reporter mRNA, GLI element; actives raise or lower the signal. In short, it runs like this:
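HepG2 cells transiently transfected with cis-promoter multiplexed reporter units report endogenous transcription factor activity. After 24 h chemical exposure, reporter mRNA was quantified by RT-PCR, 6-FAM labelling, HpaI digestion and capillary electrophoresis, with bidirectional fitting against DMSO.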

A short description of assay [2]: ATG_ISRE_CIS: Attagene CIS-FACTORIAL HepG2 Assay for human Interferon Regulatory Factor 1 (IRF1) binding to an Interferon-Stimulated Response Element (ISRE) (AID 2282948). The note with it: HepG2 ISRE cis-reporter (Attagene), mRNA transcription readout; actives raise or lower the signal. In short, it runs like this: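 Transiently transfected HepG2 cells carrying cis-element reporter units, dosed 24 hours. Reporter mRNA quantified by RT-PCR, fluorescent primer extension, HpaI digestion and capillary electrophoresis. Bidirectional fitting relative to DMSO.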

Assay [3] in a line: ATG_M_32_CIS: Attagene CIS-FACTORIAL HepG2 Assay for M32 Transcription Factor (Internal Marker) (AID 2282949).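 Also: background control marker of the multiplexed CIS panel rather than a real target.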 The following applies: HepG2 Attagene cis-factorial M32 reporter, mRNA; actives raise or lower the signal. In short, it runs like this:
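HepG2 cells transiently transfected with multiplexed cis-regulated reporter units, dosed 24 h. Reporter mRNA quantified by RT-PCR, 6-FAM labelling, HpaI digestion and capillary electrophoresis; bidirectional fit vs DMSO.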

Assay [4] can be described thus: ATG_M_06_CIS: Attagene CIS-FACTORIAL HepG2 Assay for M06 Transcription Factor (Internal Marker) (AID 2282950). The following applies: HepG2 Attagene CIS-FACTORIAL M06 internal marker reporter; actives raise or lower the signal. In short, it runs like this: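 HepG2 cells transiently transfected with cis-regulated multiple reporter transcription units were exposed to chemical for 24 h; reporter mRNA was quantified by RT-PCR, 6-FAM primer labelling, HpaI digestion and capillary electrophoresis, fitted bidirectionally against DMSO.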

In assay [5] the target is Hypoxia-inducible factor 1-alpha (Homo sapiens) (UniProt Q16665). In words: ATG_HIF1a_CIS: Attagene CIS-FACTORIAL HepG2 Assay for human Hypoxia Inducible Factor 1 (HIF1A) (AID 2282951). The following applies: HepG2 Attagene cis-factorial HIF1a reporter transcription; actives raise or lower the signal. In short, it runs like this: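 Endogenous-TF cis reporter readout, human HepG2 cells, 24 h incubation; mRNA detected via RT-PCR and capillary electrophoresis fluorescence; DMSO-normalised bidirectional fitting.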

Assay [6] addresses Hepatocyte nuclear factor 6 (Homo sapiens) (UniProt Q9UBC0). Nature of the assay: ATG_HNF6_CIS: Attagene CIS-FACTORIAL HepG2 Assay for human Hepatocyte Nuclear Factor 6 (HNF6) (AID 2282952). The following applies: HepG2 Attagene cis-factorial HNF6 reporter transcription; actives raise or lower the signal. In short, it runs like this:
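Multiplexed mRNA reporter assay in transfected HepG2; 24 h dosing; RT-PCR plus capillary electrophoresis fluorescence; DMSO-referenced bidirectional curve fitting.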

Assay [7] concerns the target Heat shock factor protein 1 (Homo sapiens) (UniProt Q00613). In words: ATG_HSE_CIS: Attagene CIS-FACTORIAL HepG2 Assay for human Heat Shock Transcription Factor 1 (HSE) (AID 2282953). The note with it: HepG2 HSE cis-reporter, Attagene RNA transcription; actives raise or lower the signal. In short, it runs like this: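 HepG2 cells transiently transfected with multiple reporter transcription units under cis-regulatory promoter control, measuring endogenous transcription factor activity. After 24 h chemical exposure, reporter mRNA quantified by RT-PCR, fluorescent labelling, HpaI digestion and capillary electrophoresis; bidirectional fit versus DMSO.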

Assay [8] can be described thus: ATG_MRE_CIS: Attagene CIS-FACTORIAL HepG2 Assay for human Metal Responsive Element (MRE) (AID 2282954). The following applies: HepG2 MRE cis-reporter transcription, Attagene multiplex; actives raise or lower the signal. In short, it runs like this: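 Step one: transfect HepG2 with cis-regulated reporter units. Step two: dose 24 h. Step three: isolate RNA, RT-PCR, 6-FAM label, HpaI digest, capillary electrophoresis. Fit bidirectionally to DMSO.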

A short description of assay [9]: ATG_PBREM_CIS: Attagene CIS-FACTORIAL HepG2 Assay for human Phenobarbital-responsive Enhancer Module (PBREM) (AID 2282955). The note with it: HepG2 PBREM cis-reporter, Attagene multiplexed transcription; actives raise or lower the signal. In short, it runs like this: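 Readout: reporter mRNA, fluorescent RT-PCR fragments separated by capillary electrophoresis. System: HepG2 transiently transfected with cis-regulated reporter units. Exposure: 24 h. Analysis: bidirectional, DMSO baseline.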

The target in assay [10] is Paired box protein Pax-6 (Homo sapiens) (UniProt P26367). In words: ATG_Pax6_CIS: Attagene CIS-FACTORIAL HepG2 Assay for human Paired Box 6 (PAX6) (AID 2282956). The note with it: HepG2 CIS-FACTORIAL PAX6 reporter transcription, RNA readout; actives raise or lower the signal. In short, it runs like this: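 HepG2 cells transiently transfected with cis-promoter-driven multiplexed reporter units sensing endogenous transcription factor activity; 24 h chemical exposure. Reporter mRNA quantified by RT-PCR, 6-FAM labelling, HpaI digestion and capillary electrophoresis; bidirectional fit versus DMSO baseline.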

The nature of assay [11]: ATG_PXRE_CIS: Attagene CIS-FACTORIAL HepG2 Assay for human Pregnane X Receptor Element (PXRE) (AID 2282957). The following applies: HepG2 Attagene CIS-FACTORIAL PXRE reporter, mRNA; actives raise or lower the signal. In short, it runs like this: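 Cells: HepG2, transiently transfected reporter units under cis promoter control. Exposure: 24 h. Detection: reporter mRNA via RT-PCR/CE fluorescence; bidirectional fitting, DMSO-referenced.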

The nature of assay [12]: ATG_PPRE_CIS: Attagene CIS-FACTORIAL HepG2 Assay for human Peroxisome Proliferator-activated Response Element (PPRE) (AID 2282958). The following applies: HepG2 PPRE cis-element reporter, Attagene transcription factor profiling; actives raise or lower the signal. In short, it runs like this: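 After human HepG2 hepatoma cells were transiently transfected with cis-promoter reporter constructs, they were exposed to test chemicals for 24 hours. Reporter RNA was then reverse-transcribed, PCR-amplified, FAM-labeled, HpaI-digested and quantified by capillary electrophoresis.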

The nature of assay [13]: ATG_Sox_CIS: Attagene CIS-FACTORIAL HepG2 Assay for human SRY-box transcription factor (SOX) (AID 2282960). The following applies: HepG2 Attagene cis-factorial SOX reporter, mRNA; actives raise or lower the signal. In short, it runs like this: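 Using transiently transfected HepG2 cells, reporter transcription driven by cis elements was assessed 24 h after dosing. Signal was fluorescence of capillary-separated RT-PCR products, with DMSO defining baseline activity.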

For assay [14], the target named is Transcription factor Sp1 (Homo sapiens) (UniProt P08047). In words: ATG_Sp1_CIS: Attagene CIS-FACTORIAL HepG2 Assay for human Specificity Protein 1 (Sp1) (AID 2282961). The following applies: HepG2 Sp1 cis-reporter transcription, actives raise or lower the signal. In short, it runs like this:
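After transient transfection of HepG2 cells with cis-promoter reporter units and 24 h chemical treatment, reporter transcripts were quantified by RT-PCR and capillary electrophoresis fluorescence. Gain- and loss-of-signal fitted against DMSO.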

The nature of assay [15]: ATG_SREBP_CIS: Attagene CIS-FACTORIAL HepG2 Assay for human Sterol Regulatory Element Binding (SREBP) (AID 2282962). The note with it: HepG2 Attagene cis-factorial SREBP reporter, mRNA; actives raise or lower the signal. In short, it runs like this:
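HepG2 cells transiently transfected with multiplexed cis-promoter reporter units sensing endogenous transcription factors; reporter mRNA measured 24 h after dosing by RT-PCR, 6-FAM labeling, HpaI digestion and capillary electrophoresis. Bidirectional fit versus DMSO.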

The target in assay [16] is Signal transducer and activator of transcription 3 (Homo sapiens) (UniProt P40763). In words: ATG_STAT3_CIS: Attagene CIS-FACTORIAL HepG2 Assay for human Signal Transducer and Activator of Transcription 3 (STAT3) (AID 2282963). The note with it: HepG2, Attagene cis-factorial STAT3 reporter transcription; actives raise or lower the signal. In short, it runs like this:
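Transcript-level reporter assay. HepG2 transient MRTU transfection, 24 h exposure, fluorescence detection after RT-PCR and CE; DMSO baseline.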

A short description of assay [17]: ATG_TA_CIS: Attagene CIS-FACTORIAL HepG2 Assay for human TA Basal Promoter (AID 2282964). The following applies: HepG2 Attagene CIS-factorial TA basal promoter reporter; actives raise or lower the signal. In short, it runs like this: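 HepG2 cells transiently transfected with multiplexed cis-promoter reporter units, dosed 24 h. Reporter mRNA measured by RT-PCR, 6-FAM labelling, HpaI digestion and capillary electrophoresis; bidirectional fit versus DMSO baseline, serving as background control.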

For assay [18], the target named is Bile acid receptor (Homo sapiens) (UniProt Q96RI1). Nature of the assay: ATG_IR1_CIS: Attagene CIS-FACTORIAL HepG2 Assay for human Nuclear Receptor Subfamily 1 Group H Member 4 (NR1H4), IR1 submotif (AID 2282946). The following applies: IR1 reporter transcription, actives raise or lower the signal. In short, it runs like this: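 Transient MRTU transfection, HepG2; 24 h dosing; RNA → RT-PCR → 6-FAM primer extension → HpaI digest → capillary electrophoresis fluorescence. Gain/loss of signal fitted relative to DMSO.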

A short description of assay [19]: ATG_GRE_CIS: Attagene CIS-FACTORIAL HepG2 Assay for human Glucocorticoid Response Elements (GRE) (AID 2282947). The following applies: HepG2 GRE cis-reporter, Attagene multiplex mRNA; actives raise or lower the signal. In short, it runs like this: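 Following 24 h chemical exposure of transiently transfected HepG2 cells, total RNA was reverse-transcribed and reporter cDNA amplified, fluorescently labelled and sized by capillary electrophoresis. Signal gain or loss was fitted relative to DMSO vehicle.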

Assay [20] in a line: ATG_RORE_CIS: Attagene CIS-FACTORIAL HepG2 Assay for human RAR-related Orphan Receptor Element (RORE) (AID 2282959). The following applies: HepG2 Attagene cis-factorial RORE reporter, mRNA; actives raise or lower the signal. In short, it runs like this:
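Measured here: transcript induction of a cis-regulated reporter in HepG2 cells transiently transfected via FuGene 6. After 24 h, RNA was processed by RT-PCR and fluorescent capillary electrophoresis; DMSO defined baseline activity.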

Chain of Hepatocyte nuclear factor 6 (Homo sapiens) (Q9UBC0 whole entry, looked up): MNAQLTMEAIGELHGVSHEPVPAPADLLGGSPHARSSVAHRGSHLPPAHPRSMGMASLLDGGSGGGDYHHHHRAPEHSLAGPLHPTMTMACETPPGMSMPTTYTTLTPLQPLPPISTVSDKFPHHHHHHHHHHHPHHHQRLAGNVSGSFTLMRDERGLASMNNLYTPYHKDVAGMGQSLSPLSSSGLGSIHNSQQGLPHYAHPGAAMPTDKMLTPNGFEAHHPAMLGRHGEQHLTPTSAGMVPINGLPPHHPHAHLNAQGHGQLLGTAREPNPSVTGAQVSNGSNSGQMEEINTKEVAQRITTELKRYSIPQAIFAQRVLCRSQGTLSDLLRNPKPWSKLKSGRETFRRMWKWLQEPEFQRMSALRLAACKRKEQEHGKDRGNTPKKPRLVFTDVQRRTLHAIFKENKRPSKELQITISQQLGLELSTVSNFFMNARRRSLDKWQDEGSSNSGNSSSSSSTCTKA
Chain of Transcription factor Sp1 (Homo sapiens) (P08047 whole entry, looked up): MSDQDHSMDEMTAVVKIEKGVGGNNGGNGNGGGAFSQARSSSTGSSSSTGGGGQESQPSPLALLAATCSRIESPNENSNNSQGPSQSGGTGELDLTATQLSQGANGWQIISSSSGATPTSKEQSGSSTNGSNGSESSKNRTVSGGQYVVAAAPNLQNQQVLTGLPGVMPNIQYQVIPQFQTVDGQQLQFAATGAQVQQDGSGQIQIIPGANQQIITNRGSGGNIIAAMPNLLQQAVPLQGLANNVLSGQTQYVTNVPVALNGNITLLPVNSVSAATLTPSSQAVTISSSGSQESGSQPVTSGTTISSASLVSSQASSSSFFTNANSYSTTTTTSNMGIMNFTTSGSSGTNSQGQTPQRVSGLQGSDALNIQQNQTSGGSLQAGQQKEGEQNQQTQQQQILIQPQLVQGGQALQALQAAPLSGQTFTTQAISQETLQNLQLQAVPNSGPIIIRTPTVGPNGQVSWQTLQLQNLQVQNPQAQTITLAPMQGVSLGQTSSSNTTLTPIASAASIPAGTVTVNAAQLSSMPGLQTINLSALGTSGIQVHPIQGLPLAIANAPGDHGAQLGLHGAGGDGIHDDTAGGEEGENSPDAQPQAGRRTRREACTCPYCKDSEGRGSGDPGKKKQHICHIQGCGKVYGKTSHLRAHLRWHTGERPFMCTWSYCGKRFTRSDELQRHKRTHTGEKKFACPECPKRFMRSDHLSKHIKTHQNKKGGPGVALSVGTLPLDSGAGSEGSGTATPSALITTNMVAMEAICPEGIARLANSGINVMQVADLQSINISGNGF
Chain of Hypoxia-inducible factor 1-alpha (Homo sapiens) (Q16665 whole entry, looked up): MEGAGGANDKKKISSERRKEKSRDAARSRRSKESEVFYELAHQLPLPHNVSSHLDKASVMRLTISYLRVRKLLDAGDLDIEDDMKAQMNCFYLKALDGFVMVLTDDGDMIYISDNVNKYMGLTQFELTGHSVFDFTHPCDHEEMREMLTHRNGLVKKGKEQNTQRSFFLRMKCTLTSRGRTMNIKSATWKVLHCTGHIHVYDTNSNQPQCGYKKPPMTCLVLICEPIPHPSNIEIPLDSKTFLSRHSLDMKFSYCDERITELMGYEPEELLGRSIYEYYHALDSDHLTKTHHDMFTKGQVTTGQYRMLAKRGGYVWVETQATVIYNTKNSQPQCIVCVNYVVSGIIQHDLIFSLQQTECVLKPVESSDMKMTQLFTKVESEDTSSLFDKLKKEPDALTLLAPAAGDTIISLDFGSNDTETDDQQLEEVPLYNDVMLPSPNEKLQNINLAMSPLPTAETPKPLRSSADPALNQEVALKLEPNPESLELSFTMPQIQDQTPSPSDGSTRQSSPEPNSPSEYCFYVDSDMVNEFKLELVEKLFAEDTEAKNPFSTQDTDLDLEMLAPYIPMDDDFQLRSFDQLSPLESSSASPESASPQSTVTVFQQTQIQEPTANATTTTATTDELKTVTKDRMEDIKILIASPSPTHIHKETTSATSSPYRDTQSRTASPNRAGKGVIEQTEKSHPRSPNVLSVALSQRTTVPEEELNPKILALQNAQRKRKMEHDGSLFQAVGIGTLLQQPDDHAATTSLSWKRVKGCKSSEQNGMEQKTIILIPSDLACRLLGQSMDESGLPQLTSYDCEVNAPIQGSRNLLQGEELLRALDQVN
Chain of Heat shock factor protein 1 (Homo sapiens) (Q00613 whole entry, looked up): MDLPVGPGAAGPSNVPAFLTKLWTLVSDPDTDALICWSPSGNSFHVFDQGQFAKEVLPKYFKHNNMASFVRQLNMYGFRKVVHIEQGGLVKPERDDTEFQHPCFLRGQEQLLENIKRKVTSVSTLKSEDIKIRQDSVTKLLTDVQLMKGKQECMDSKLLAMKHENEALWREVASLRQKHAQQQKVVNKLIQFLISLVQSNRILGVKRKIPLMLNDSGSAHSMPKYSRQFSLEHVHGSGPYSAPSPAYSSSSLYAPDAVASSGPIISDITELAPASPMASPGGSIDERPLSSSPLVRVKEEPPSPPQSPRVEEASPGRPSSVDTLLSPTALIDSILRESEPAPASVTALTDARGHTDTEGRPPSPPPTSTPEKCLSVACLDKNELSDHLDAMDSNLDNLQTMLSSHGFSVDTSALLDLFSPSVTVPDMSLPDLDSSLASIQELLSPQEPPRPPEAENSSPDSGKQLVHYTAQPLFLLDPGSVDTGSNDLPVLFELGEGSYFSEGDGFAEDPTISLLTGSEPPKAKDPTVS
Chain of Signal transducer and activator of transcription 3 (Homo sapiens) (P40763 whole entry, looked up): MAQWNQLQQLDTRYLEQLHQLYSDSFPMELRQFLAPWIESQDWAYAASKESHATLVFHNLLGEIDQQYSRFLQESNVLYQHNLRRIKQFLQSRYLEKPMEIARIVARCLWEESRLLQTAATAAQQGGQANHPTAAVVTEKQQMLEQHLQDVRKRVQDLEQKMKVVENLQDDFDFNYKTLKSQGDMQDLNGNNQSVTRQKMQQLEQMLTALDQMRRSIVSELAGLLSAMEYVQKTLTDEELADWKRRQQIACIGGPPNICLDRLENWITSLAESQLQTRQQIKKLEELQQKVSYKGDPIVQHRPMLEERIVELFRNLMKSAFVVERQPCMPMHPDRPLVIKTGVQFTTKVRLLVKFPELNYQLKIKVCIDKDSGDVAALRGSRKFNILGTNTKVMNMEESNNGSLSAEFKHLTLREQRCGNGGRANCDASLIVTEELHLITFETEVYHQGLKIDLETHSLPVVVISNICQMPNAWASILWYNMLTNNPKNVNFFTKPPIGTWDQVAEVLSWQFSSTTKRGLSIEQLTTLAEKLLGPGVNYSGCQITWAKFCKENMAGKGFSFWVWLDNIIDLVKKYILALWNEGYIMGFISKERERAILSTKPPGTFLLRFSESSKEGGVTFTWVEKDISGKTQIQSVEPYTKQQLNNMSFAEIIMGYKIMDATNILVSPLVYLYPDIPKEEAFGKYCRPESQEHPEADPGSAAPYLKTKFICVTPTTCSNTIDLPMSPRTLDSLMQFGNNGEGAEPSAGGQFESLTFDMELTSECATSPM
Chain of Paired box protein Pax-6 (Homo sapiens) (P26367 whole entry, looked up): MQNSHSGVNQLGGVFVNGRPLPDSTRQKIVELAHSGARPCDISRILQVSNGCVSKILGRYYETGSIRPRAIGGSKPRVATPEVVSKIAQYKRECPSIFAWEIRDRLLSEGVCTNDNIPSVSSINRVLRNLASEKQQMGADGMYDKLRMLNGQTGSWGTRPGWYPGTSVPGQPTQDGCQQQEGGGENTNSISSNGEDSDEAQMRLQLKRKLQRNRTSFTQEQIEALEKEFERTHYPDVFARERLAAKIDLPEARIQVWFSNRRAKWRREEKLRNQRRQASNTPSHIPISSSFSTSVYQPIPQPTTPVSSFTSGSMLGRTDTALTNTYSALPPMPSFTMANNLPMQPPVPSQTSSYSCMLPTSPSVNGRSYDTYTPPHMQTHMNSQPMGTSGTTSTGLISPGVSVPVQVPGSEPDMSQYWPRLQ
Chain of Bile acid receptor (Homo sapiens) (Q96RI1 whole entry, looked up): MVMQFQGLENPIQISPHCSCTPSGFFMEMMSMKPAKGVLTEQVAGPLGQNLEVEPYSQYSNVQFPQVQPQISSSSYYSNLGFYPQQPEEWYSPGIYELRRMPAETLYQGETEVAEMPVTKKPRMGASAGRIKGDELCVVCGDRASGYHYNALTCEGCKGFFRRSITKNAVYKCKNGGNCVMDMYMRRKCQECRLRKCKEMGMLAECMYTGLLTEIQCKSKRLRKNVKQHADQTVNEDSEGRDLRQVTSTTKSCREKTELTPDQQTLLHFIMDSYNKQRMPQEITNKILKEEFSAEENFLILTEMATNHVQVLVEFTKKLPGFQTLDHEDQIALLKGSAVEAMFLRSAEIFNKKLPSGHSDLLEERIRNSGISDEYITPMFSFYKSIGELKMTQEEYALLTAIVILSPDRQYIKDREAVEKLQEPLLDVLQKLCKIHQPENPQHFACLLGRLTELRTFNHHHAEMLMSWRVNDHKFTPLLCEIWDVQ

With `CCC(C)(C)C1CCC(O)CC1` (stereo not drawn), the compound was called inactive in [1], in [2], in assay [3], in assay [4], in [5] and in assay [6]. Also, the outcome in [7], in [8], in [9], in [10], in assay [12] and in assay [13] was inactive. The compound was called inactive in assay [14], in assay [15], in assay [16] and in [17]. Moreover, in assay [11], the AC50 was 21.9 µM (active) [middle of 4 runs].

`COc1cc(CCC(=O)CC(=O)CCc2ccc(O)c(OC)c2)ccc1O`: the compound was called inactive in assay [1], in assay [18], in assay [19], in assay [2], in assay [3] and in assay [5]. Besides, the call in assay [6], in assay [7], in assay [9], in [10], in assay [12] and in [20] was inactive. Moreover, the outcome in assay [13], in [14], in [15], in assay [16] and in [17] was inactive. Also, the AC50 in [8] is 76.4 µM (active); in assay [11], 8.44 µM (active).

Regarding `CCc1ccc(CCOc2ccc(CC3SC(=O)NC3=O)cc2)nc1` (stereo not drawn), the call in assay [1], in assay [19], in assay [2], in assay [3], in [5] and in assay [6] was inactive. For the same compound, the outcome in assay [7], in assay [8], in assay [9], in assay [10], in [20] and in [13] was inactive. Also, the outcome in assay [14], in assay [15], in [16] and in assay [17] was inactive. Further, the AC50 in [11] is 6.6 µM (active) and 1.59 µM (active); in assay [15], 26.2 µM (active).

For the compound `COCC(C)OCC(C)O` (stereo not drawn), the result in assay [1], in assay [18], in assay [19], in [2], in assay [3] and in [5] was inactive. The compound was called inactive in [6], in [7], in assay [8], in assay [9], in [10] and in assay [11]. In addition, the compound was called inactive in assay [12], in [20], in assay [13], in [14], in [15] and in assay [16]. In addition, the call in assay [17] was inactive.
